The list is a sample of the results.
aSyn UTR act: Activators via SNCA 5'UTR binding, MLPCN; alpha-synuclein 5'UTR reporter, activators screen; activity score, % (tested at 7.5 µM), hits read low; 300,000 compounds, 7.1% hits; AID 1814, 2009; in the data active means activity score below about -60%
* = called active by the depositor.

SMILES	aSyn UTR act
CCOc1cccc2cc(C(=O)NCCC3=CCCCC3)c(=O)oc12	-95.0*
Cc1ccc(NC2CC(=O)N(Cc3ccccc3)C2=O)cc1 (stereo unspecified)	-65.7*
NS(=O)(=O)c1cccc(NC(=O)CCSc2ccccc2Cl)c1	-120.1*
O=C1CCCC1C(=O)Nc1ccc2ccccc2c1 (stereo unspecified)	-120.5*
c1ccc(C(Cc2nc(-c3ccccn3)no2)c2ccccc2)cc1	-132.0*
COc1ccc(-n2nc(C(=O)NCC(=O)N3CCN(c4ccccc4F)CC3)c3ccccc3c2=O)cc1	-119.6*
Cc1c(CCC(=O)N2CCC(C(=O)O)(c3ccccc3)CC2)c(=O)oc2cc3oc4c(c3cc12)CCCC4	67.5
COc1ccccc1-n1cc([C@@H]2C[C@H]3CN(c4ccccc4)C(=O)[C@]34CCCN24)cn1	-361.9*
COc1ccc(/C(N)=N/OC(=O)C2CCCCC2)cc1	-131.1*
Cc1ccc(C(=O)CN2C(=O)NC3(CCCCCC3)C2=O)c(C)c1	-131.7*
O=C(Nc1ccc(N2CCOCC2)c(Cl)c1)c1cc(F)c(F)cc1Cl	-63.8*
Cn1sc(NC(=O)c2cccc(Cl)c2)nc1=O	-118.2*
COc1ccc(OCc2cc(C(=O)N(C)CC3CCCCO3)no2)c(Cl)c1 (stereo unspecified)	-70.5*
COC(=O)c1ccn(Cc2ccccc2Cl)n1	-105.9*
CCOc1ccc(Nc2cc(C)c3ccccc3n2)cc1	-84.5*
Cc1cc2ncn(/N=C/c3ccc([N+](=O)[O-])s3)c2cc1C	-117.3*
Cc1ccc(NC(=O)CC(=O)c2ccccc2)cc1C	-116.7*
CCN(CC)CC(=O)Nc1ccc(C)cc1Br	-76.7*
COc1ccccc1/C=C/C(=O)Nc1cccnc1	-75.8*
CCOc1ccc(C(=O)NC2=NCCS2)cc1	-84.5*
O=C(NCCS(=O)(=O)N1CCN(c2ccc(F)cc2)CC1)c1ccc(Br)o1	127.2
NS(=O)(=O)c1cccc(NC(=O)Nc2ccc(Cl)cc2)c1	-91.9*
COc1ccc(C(=O)COC(=O)c2cc(=O)[nH]c3ccccc23)c(OC)c1	-130.5*
CC(=NC1CCCC1)c1c(C)[nH]n(-c2nc3ccccc3s2)c1=O	94.2
COc1ccnc(N=CNOCc2ccc(C)cc2)c1C#N	-100.0*
SMILES	aSyn UTR act
Clc1ccccc1CSc1nnc(-c2ccncc2)o1	-127.1*
CC(C)(C)C1CCc2c(sc(NC(=O)c3cccs3)c2C(N)=O)C1 (stereo unspecified)	-157.6*
C#CCSc1ncc(-c2ccccc2)cn1	-100.6*
O=C(CSc1n[nH]c(-c2ccccn2)n1)Nc1ccc(F)cc1	72.8
O=C(/C=C/c1c(F)cccc1Cl)Nc1ncccn1	-228.3*
CCOC(=O)c1c(C)c(C(=O)NCCc2ccccc2)c(C)n1C	-80.4*
CCSc1nnc(NC(=O)c2ccc(Br)s2)s1	-89.3*
CCN(CC)c1ccc(C(=O)Nc2ccccc2)cc1[N+](=O)[O-]	-151.5*
Clc1ccsc1-c1ccnc(-n2cccc2)n1	-62.2*
Cc1ccc2nsnc2c1NC(=S)NC(=O)c1ccco1	-93.7*
O=C1C2C(C(=O)N1/N=C/c1cccc([N+](=O)[O-])c1)C1C=CC2C12CC2 (stereo unspecified)	-153.0*
Clc1ccc2nc(N3CCCCC3)sc2c1	-148.4*
CCn1cnc2cc(NCc3ccc(Br)cc3)ccc21	-140.3*
CCC1CC(C(=O)Nc2ccccc2)C(=O)O1 (stereo unspecified)	-64.4*
COc1ccc(C(=O)Nc2ccc3c(c2)OCCO3)cc1Br	-255.2*
COc1cccc2sc(NC(=O)c3ccc(Br)s3)nc12	-146.4*
COc1ccc2c(c1)c(C(=O)N/N=C/c1ccc(Br)cc1)c(C)n2C	-115.5*
FC(F)Oc1ccc(C2N=C(c3ccccc3)NO2)cc1 (stereo unspecified)	-199.0*
O=[N+]([O-])c1ccc(-c2cn(-c3ccccc3F)c(=S)[nH]2)cc1	-93.8*
CC(=O)c1sc(NC(=O)c2ccco2)nc1-c1ccccc1	-115.0*
COc1ccc(-n2c(C)cc(/C=C3\SC(=S)NC3=O)c2C)cc1	-152.5*
O=C(CCN1CCC(c2cccs2)=N1)c1cccs1	-93.7*
Nc1c(-c2ccccc2)cnc2cc(-c3ccccc3)nn12	-121.1*
CCCCCn1nc(C)c(/C=N/NC(=O)c2ccoc2C)c1C	-170.9*
Cc1ccc(C(=O)Nc2cccc(C(F)(F)F)c2)cc1Nc1ncnc2nc[nH]c12	77.9
SMILES	aSyn UTR act
CN(C)c1cc(N/N=C/c2ccc(Cl)cc2)nc(N(C)C)n1	-64.5*
O=C(Nc1cccnc1)c1ccc([N+](=O)[O-])o1	-202.4*
Cc1ccc(NC(=O)Nc2ccc(F)cc2)cc1Cl	-130.4*
O=C(Nc1ccccc1Cl)C(=O)c1cn(CC(=O)N2CCOCC2)c2ccccc12	-125.1*
O=C(Nc1ccc(N2CCCC2)cc1)c1cc(Cl)ccc1Cl	-241.2*
COc1ccc(-c2coc3cc4oc(=O)cc(-c5ccccc5)c4cc23)cc1F	112.9
COCCCNC(=O)Cn1nnc(-c2ccc(NC(=O)c3ccccc3F)cc2)n1	-95.4*
c1ccc(C2=NN(c3ccccc3)CC2)cc1	-157.1*
Cc1nc2ccc(N=NC3=C(O)CC(C)(C)CC3=O)cc2s1	-76.6*
Fc1ccc(OCc2nc3ccccc3s2)cc1	-178.3*
CCOC(=O)c1cnc2c(ccc3ccccc32)c1NCCCN(C)C	-357.5*
CN(C)C(=S)Nc1ccc(N2CCOCC2)cc1	-67.8*
c1ccc2sc(NC3=NCN(CC4CCCO4)CN3)nc2c1 (stereo unspecified)	-85.8*
Nc1cc(C(F)(F)F)ccc1C(=O)O	-62.3*
c1ccc2nc3c(nc2c1)[nH]c1ccccc13	-170.6*
Cc1cccc(Nc2n[nH]c(C)c2[N+](=O)[O-])c1	-140.4*
CC(=O)n1c2ccccc2c2nc3ccccc3nc21	-98.1*
O=C(Nc1ccc(C(=O)N2CCCCC2)cc1)Nc1cccc(Cl)c1	-81.6*
CCCCOc1ccc(CSc2nncn2N)cc1	-85.5*
CC(C)c1ccc(NC(=O)C2=NNC(=O)CC2)cc1	-143.2*
COc1cccc(C(=O)Nc2ccc3c(c2)OCO3)c1OC	-128.1*
Cc1cc(/C=C2\SC(=S)N(Cc3ccco3)C2=O)c(C)n1-c1ccccc1	-74.0*
Cc1ccccc1C(=O)NCCCc1ccccc1	-83.8*
C/C(=N\OC(=O)c1cccc(C)c1)c1sc(-c2ccccc2)nc1C	-146.9*
Cc1c(C(=O)N(CCO)Cc2ccccc2)oc2c(F)cccc12	-112.3*
SMILES	aSyn UTR act
Cc1nc2ccccn2c1C(=O)/C=C/c1ccc(F)cc1	-83.4*
Cc1occc1C(=O)NCCCc1ccccc1	-70.8*
Cc1ccc(C(=O)Nc2ncc(C)s2)o1	-119.0*
Cc1ccc(C2=NN=C(NC(=O)CSc3nnc4c5ccccc5n(C)c4n3)SC2)cc1	-99.2*
COc1ccc(OC)c(/C=C/C(=O)c2ccc3c(c2)OCCO3)c1	-155.8*
COCCCNC(=S)Nc1ccc(C)cc1[N+](=O)[O-]	-74.7*
COCCNC(=S)N/N=C(\C)c1cc2ccccc2o1	-117.4*
Cc1cc(C)nc(Nc2nc3ccccc3o2)n1	-70.0*
COc1ccc2c(n1)Sc1nc3ccccc3nc1N2	-136.0*
Cc1c(C(=O)Nc2cccc3cccnc23)oc2ccccc12	-118.4*
O=C(NCc1cccnc1)/C(=C/c1ccc(-c2ccc(Cl)cc2)o1)S(=O)(=O)c1ccccc1	-78.6*
COc1cc(/C=N/N2CCOCC2)ccc1OCc1ccc(Cl)cc1	-66.4*
Cc1ccc(NC(=O)Cn2nnc(-c3ccccc3NC(=O)c3cccs3)n2)cc1	67.2
